Usually AC50 stands for the midpoint of the concentration-response curve, whichever way the signal moves.

SMILES strings stand for the structures. “And” between values parts separate entries of the source, which are not always exact repeats. Equal values may be shown once. More than one record can exist for a structure, and the calls need not agree. The source made the active and inactive calls. The calls were made as follows: active = hit-call score of the fitted dose curve at least 0.9, where 1 is the maximum; inactive = score below 0.9.

Assay [1] in a line: APR_HepG2_CellLoss_72hr: Apredica 72-hour HepG2 Assay for Cell Loss (AID 2282915). As to conditions: high-content imaging. The method, boiled down:
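HepG2 cells were exposed for 72 hr to compounds at 0.39–200 uM (ten concentrations, duplicate) in 0.5% v/v final DMSO. Nuclei were stained with Hoechst 33342 after 3.7% formaldehyde fixation, imaged at 20x, and counted; fits bidirectional versus DMSO.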

Assay [2] in a line: APR_HepG2_P-H2AX_72hr: Apredica 72-hour HepG2 Assay for H2AX Phosphorylation (AID 2282916).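 Also: phospho-histone H2A.x immunostain intensity per cell marking DNA damage.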 The conditions noted are these: imaging, actives raise or lower the signal. The method, boiled down:
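Human hepatoma HepG2 cells are dosed across ten concentrations (0.39 to 200 uM, 0.5% v/v DMSO) and incubated 72 hr. Phospho-histone H2A.x is then detected by antibody staining alongside c-Jun and Hoechst, and quantified by automated fluorescence imaging.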

Assay [3] in a line: APR_HepG2_MitoMembPot_72hr: Apredica 72-hour HepG2 Assay for Mitochondrial Membrane Potential (AID 2282917). The conditions noted are these: imaging, actives raise or lower the signal. The method, boiled down: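 HepG2 cells exposed 72 h to compounds at 0.39–200 uM (0.5% v/v DMSO, duplicates); MitoTracker Red CMXRos 250 nM loaded 30 min before 3.7% formaldehyde fixation, imaged by HCS fluorescence. Bidirectional fit versus DMSO.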

Assay [4] is described as follows: APR_HepG2_MitoticArrest_72hr: Apredica 72-hour HepG2 Assay for Mitotic Arrest (AID 2282918). The conditions noted are these: high-content imaging, actives raise or lower the signal. The method, boiled down: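 HepG2 cells were exposed for 72 hr to compound at 0.39–200 uM (10 concentrations, duplicate) in 0.5% v/v DMSO, fixed in 3.7% formaldehyde, immunostained for phospho-histone H3 with Hoechst 33342 and imaged by high-content fluorescence; bidirectional fits versus DMSO.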

Assay [5] in a line: APR_HepG2_P-H2AX_24hr: Apredica 24-hour HepG2 Assay for H2AX Phosphorylation (AID 2282920). As to conditions: high-content imaging, actives raise or lower the signal. The method, boiled down: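 HepG2 human liver cells were exposed for 24 hr to compounds at 0.39–200 uM in duplicate, with 0.5% v/v DMSO final. Fixed cells were immunostained for phospho-histone H2A.x plus Hoechst 33342, imaged by HCS fluorescence, and fitted bidirectionally against DMSO.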

The nature of assay [6]: APR_HepG2_StressKinase_72hr: Apredica 72-hour HepG2 Assay for Stress Kinase (AID 2282921). As to conditions: HepG2 stress kinase (phospho-c-Jun) imaging, actives raise or lower the signal. In short, it runs like this: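 After a 72 h compound treatment spanning 0.39 to 200 uM, formaldehyde-fixed cells are labelled for phosphorylated c-Jun and nuclei, imaged by automated fluorescence microscopy, and activity is fitted in both directions relative to DMSO controls.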

Assay [7] can be described thus: APR_HepG2_StressKinase_24hr: Apredica 24-hour HepG2 Assay for Stress Kinase (AID 2282922). As to conditions: HepG2 stress kinase (phospho-c-Jun) imaging, actives raise or lower the signal. The method, boiled down:
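After 24 hr compound treatment (up to 200 uM, final DMSO 0.5% v/v), HepG2 cells are fixed and multiplex-labeled; phospho-c-Jun intensity is captured by high-content fluorescence imaging and analyzed relative to DMSO.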

A short description of assay [8]: APR_HepG2_MitoMass_72hr: Apredica 72-hour HepG2 Assay for Mitochondrial Mass (AID 2282924).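 Also: MitoTracker Red CMXRos stain intensity per cell imaged as mitochondrial mass.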 As to conditions: high-content imaging, actives raise or lower the signal. The method, boiled down: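 Steps: treat HepG2 72 hr (0.39–200 uM, duplicate wells); load MitoTracker Red CMXRos, 250 nM, 30 min; fix with 3.7% formaldehyde, permeabilise with 0.5% Triton X-100; capture images, nuclei via Hoechst 33342; fit bidirectionally against DMSO.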

Assay [9] can be described thus: ATG_CRE_CIS: Attagene CIS-FACTORIAL HepG2 Assay for human cAMP Responsive Element (CRE) binding protein 3 (AID 2282926). The conditions noted are these: HepG2 CRE cis-reporter, Attagene multiplexed mRNA; actives raise or lower the signal. The method, boiled down: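 Capillary electrophoresis of 6-FAM-labelled, HpaI-digested PCR products quantified reporter transcripts. These came from HepG2 transiently transfected with cis-element reporters and exposed to test chemicals for 24 hours, with DMSO defining baseline activity.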

A short description of assay [10]: ATG_CMV_CIS: Attagene CIS-FACTORIAL HepG2 Assay for human CMV (Internal Marker) (AID 2282928).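 Also: endpoint acts as a background internal control marker rather than a target.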 As to conditions: HepG2 CMV promoter reporter, transcription factor profiling; actives raise or lower the signal. In short, it runs like this: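 Bidirectional fits against DMSO are applied to reporter mRNA, read by RT-PCR with capillary electrophoresis, from HepG2 cells exposed 24 h. The endpoint serves as an internal CMV background marker within the cis-factorial reporter panel.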

Assay [11] is described as follows: ATG_DR4_LXR_CIS: Attagene CIS-FACTORIAL HepG2 Assay for human Liver X Receptor (LXR), DR4 submotif (AID 2282929). As to conditions: HepG2 Attagene DR4 cis-reporter, mRNA transcription; actives raise or lower the signal. In short, it runs like this: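 After transient transfection with multiplexed cis-promoter reporter units, HepG2 cells received test chemicals for 24 h. Reporter mRNA induction, detected by fluorescence after RT-PCR and capillary electrophoresis, was scored relative to DMSO.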

The target of assay [12] is Aryl hydrocarbon receptor (Homo sapiens) (UniProt P35869). In words: ATG_Ahr_CIS: Attagene CIS-FACTORIAL HepG2 Assay for human Aryl Hydrocarbon Receptor (Ahr) (AID 2282930). The conditions noted are these: HepG2 AhR cis-factorial reporter transcription; actives raise or lower the signal. In short, it runs like this:
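Values derive from bidirectional fitting against DMSO negative control. Underlying signal: cis-element reporter mRNA in transiently transfected HepG2, harvested 24 h post-dose and measured by RT-PCR plus capillary electrophoresis.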

Assay [13] in a line: ATG_AP_1_CIS: Attagene CIS-FACTORIAL HepG2 Assay for human Activator Protein 1 (AP-1) (AID 2282931). The conditions noted are these: HepG2 Attagene cis-factorial AP-1 reporter mRNA; actives raise or lower the signal. In short, it runs like this: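 After 24 h incubation with test chemical, RNA from transfected HepG2 cells was reverse-transcribed, amplified, fluorescently labelled and digested before capillary electrophoresis. Reporters were driven by cis-regulatory promoters; activity fitted bidirectionally versus DMSO.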

The nature of assay [14]: ATG_AP_2_CIS: Attagene CIS-FACTORIAL HepG2 Assay for human Activator Protein 2 (AP-2) (AID 2282932). As to conditions: HepG2 AP-2 cis-reporter, Attagene transcription factor profiling; actives raise or lower the signal. In short, it runs like this: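 Cells (HepG2) transfected with promoter-driven reporter constructs, treated 24 h. Total RNA reverse-transcribed, reporter cDNA PCR-amplified, FAM-labelled by primer extension, digested, resolved by capillary electrophoresis. Activity fitted both directions versus DMSO.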

A short description of assay [15]: ATG_BRE_CIS: Attagene CIS-FACTORIAL HepG2 Assay for human Bone Morphogenetic Protein (BMP) Response Element (BRE) (AID 2282933). As to conditions: HepG2 BMP response element reporter, Attagene transcription factor profiling; actives raise or lower the signal. The method, boiled down: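 HepG2 cells transiently transfected with CIS reporter units (endogenous TF activity, BMP response element), dosed 24 h. Reporter mRNA quantified by RT-PCR, fluorescent labelling and capillary electrophoresis; bidirectional fit vs DMSO baseline.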

Assay [16] has as its target Retinoic acid receptor alpha (Homo sapiens) (UniProt P10276). The assay is described as follows: ATG_DR5_RAR_CIS: Attagene CIS-FACTORIAL HepG2 Assay for human Retinoic Acid Receptor Alpha (RARE), DR5 submotif (AID 2282934).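 As to AC50: reporter responds to endogenous RAR alpha beta and gamma in HepG2 not RARA alone.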 As to conditions: HepG2 Attagene cis-factorial RARE DR5 reporter, mRNA; actives raise or lower the signal. The method, boiled down:
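Endpoint fitted in both directions relative to DMSO as negative control. It reflects DR5 cis-element reporter mRNA induction in transiently transfected HepG2 cells, measured 24 h after dosing through RT-PCR and fluorescent capillary electrophoresis.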

A short description of assay [17]: APR_HepG2_MicrotubuleCSK_72hr: Apredica 72-hour HepG2 Assay for Microtubule CSK Stabilty (AID 2282919). The conditions noted are these: HepG2 microtubule cytoskeleton, high-content imaging, actives raise or lower the signal. In short, it runs like this:
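Ten-point dosing (0.39–200 uM, 0.5% DMSO) of HepG2 for 72 hr, with taxol as the cytoskeletal positive control. The cells were formaldehyde-fixed and then stained with alpha-tubulin/Cy5 and Hoechst. Imaging at 20x used a −2 um Z offset for tubulin.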

Assay [18] can be described thus: APR_HepG2_p53Act_72hr: Apredica 72-hour HepG2 Assay for p53 Activation (AID 2282923).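 Also: average cellular p53 protein immunofluorescence intensity in HepG2 cells.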 The conditions noted are these: high-content imaging, actives raise or lower the signal. The method, boiled down:
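Imaging-based endpoint: after 72 hr compound exposure (up to 200 uM, 0.5% DMSO), fixed and permeabilized monolayers were labelled with anti-p53 antibody and imaged; signal change in either direction was fitted relative to DMSO controls.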

Assay [19] in a line: APR_HepG2_NuclearSize_72hr: Apredica 72-hour HepG2 Assay for Nuclear Size (AID 2282925). As to conditions: high-content imaging, actives raise or lower the signal. In short, it runs like this:
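Compounds (0.39–200 uM, final DMSO 0.5%) were applied to HepG2 for 72 hr. Cells were then formaldehyde-fixed, permeabilized and labelled with Hoechst 33342. Nuclear diameter was quantified from six images per well.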

Assay [20] concerns the target CCAAT/enhancer-binding protein beta (Homo sapiens) (UniProt P17676). The assay is described as follows: ATG_C_EBP_CIS: Attagene CIS-FACTORIAL HepG2 Assay for human CCAAT/Enhancer Binding Protein (C/EBP) beta (AID 2282927). As to conditions: HepG2 Attagene cis-factorial transcription factor reporter; actives raise or lower the signal. The method, boiled down: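 Following a 24 h incubation with test chemical, transfected HepG2 cells yielded RNA whose reporter transcripts were quantified by RT-PCR and fluorescent capillary electrophoresis, with DMSO serving as baseline for bidirectional fitting.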

Sequence of Retinoic acid receptor alpha (Homo sapiens) (P10276 whole entry, looked up): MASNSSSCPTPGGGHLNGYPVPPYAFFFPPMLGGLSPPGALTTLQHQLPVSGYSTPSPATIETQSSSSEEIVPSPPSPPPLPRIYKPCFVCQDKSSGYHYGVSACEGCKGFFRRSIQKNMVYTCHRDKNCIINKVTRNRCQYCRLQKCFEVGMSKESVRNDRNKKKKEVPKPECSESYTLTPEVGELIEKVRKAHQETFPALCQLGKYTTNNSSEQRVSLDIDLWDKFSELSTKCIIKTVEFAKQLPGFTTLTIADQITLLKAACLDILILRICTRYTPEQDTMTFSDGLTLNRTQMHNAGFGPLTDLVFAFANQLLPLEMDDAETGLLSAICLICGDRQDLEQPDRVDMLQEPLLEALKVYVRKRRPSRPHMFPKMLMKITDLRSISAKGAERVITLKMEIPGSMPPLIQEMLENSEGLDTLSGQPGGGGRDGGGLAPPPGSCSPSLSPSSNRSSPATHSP
Sequence of Aryl hydrocarbon receptor (Homo sapiens) (P35869 whole entry, looked up): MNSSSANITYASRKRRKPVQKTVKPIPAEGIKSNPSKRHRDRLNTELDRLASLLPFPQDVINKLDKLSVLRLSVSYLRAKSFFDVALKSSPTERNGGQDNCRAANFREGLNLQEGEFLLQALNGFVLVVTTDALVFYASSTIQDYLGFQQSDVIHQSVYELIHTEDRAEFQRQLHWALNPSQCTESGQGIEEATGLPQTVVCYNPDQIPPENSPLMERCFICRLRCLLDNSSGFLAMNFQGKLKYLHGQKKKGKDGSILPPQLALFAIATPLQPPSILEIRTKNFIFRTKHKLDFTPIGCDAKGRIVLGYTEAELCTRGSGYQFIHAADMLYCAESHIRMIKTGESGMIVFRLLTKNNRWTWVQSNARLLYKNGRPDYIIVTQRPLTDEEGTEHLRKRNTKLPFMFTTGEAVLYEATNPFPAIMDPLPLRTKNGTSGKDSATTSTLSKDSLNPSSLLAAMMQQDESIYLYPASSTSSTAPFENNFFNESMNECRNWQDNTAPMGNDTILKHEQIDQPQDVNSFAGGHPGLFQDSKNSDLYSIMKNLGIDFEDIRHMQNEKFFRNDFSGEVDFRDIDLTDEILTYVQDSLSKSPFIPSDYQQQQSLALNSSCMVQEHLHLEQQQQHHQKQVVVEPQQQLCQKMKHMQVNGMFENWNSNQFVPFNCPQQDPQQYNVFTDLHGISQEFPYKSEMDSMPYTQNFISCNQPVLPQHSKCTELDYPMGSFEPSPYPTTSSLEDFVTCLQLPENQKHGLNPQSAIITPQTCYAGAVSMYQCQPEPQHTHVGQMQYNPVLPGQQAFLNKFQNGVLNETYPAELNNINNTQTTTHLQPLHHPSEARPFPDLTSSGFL
Sequence of CCAAT/enhancer-binding protein beta (Homo sapiens) (P17676 whole entry, looked up): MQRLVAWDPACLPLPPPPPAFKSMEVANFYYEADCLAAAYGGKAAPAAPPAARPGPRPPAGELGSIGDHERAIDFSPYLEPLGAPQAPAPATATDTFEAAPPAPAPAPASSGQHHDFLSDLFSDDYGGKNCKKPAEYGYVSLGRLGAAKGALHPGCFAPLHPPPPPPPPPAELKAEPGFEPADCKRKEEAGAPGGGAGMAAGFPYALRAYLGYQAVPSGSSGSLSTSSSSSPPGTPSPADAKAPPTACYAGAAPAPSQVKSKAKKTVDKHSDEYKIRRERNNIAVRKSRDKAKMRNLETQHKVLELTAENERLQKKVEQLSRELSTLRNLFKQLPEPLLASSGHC

For `N#CN`, the molecule was classed as inactive in assay [1], in assay [2], in assay [3], in assay [4], in assay [5] and in assay [6]. In addition, the outcome in assay [7], in assay [8], in [9], in assay [10], in assay [11] and in assay [12] was inactive. In addition, the molecule was called inactive in assay [13], in [14], in [15] and in assay [16].
As to `CCS(=O)(=O)c1cccnc1S(=O)(=O)NC(=O)Nc1nc(OC)cc(OC)n1`, the molecule was classed as inactive in assay [1], in assay [2], in assay [3], in assay [4], in assay [17] and in assay [5]. The call in assay [6], in [7], in [18], in assay [8], in [9] and in assay [10] was inactive. Also, the molecule was called inactive in assay [11], in assay [12], in assay [13], in assay [14], in assay [15] and in assay [16].
As to `CCN(CC)C(=O)SCc1ccc(Cl)cc1`, the molecule was called inactive in [2], in assay [3], in [4], in assay [17], in [5] and in assay [6]. Also, the molecule was classed as inactive in assay [7], in assay [18], in assay [8], in [19], in assay [9] and in [10]. Further, the molecule was classed as inactive in assay [11], in [12], in assay [13], in assay [14] and in [16]. For the same molecule, the AC50 in assay [20] is 8.69 µM (active); in [15] it was 50 µM (active).
Turning to `O=C(O)C(F)(F)C(F)(F)C(F)(F)C(F)(F)C(F)(F)C(F)(F)C(F)(F)F`, the AC50 was 108 µM (active) in assay [1]; 116 µM (active) and 111 µM (active) in assay [3]; 11.5 µM (active) in [11]; 150 µM (active) in assay [13]. Besides, the call in assay [1], in assay [2], in [4], in [5], in assay [6] and in assay [18] was inactive. The molecule was classed as inactive in assay [8], in assay [9], in assay [10], in [11], in [12] and in assay [13]. Also, the result in assay [14] and in [15] was inactive.
Regarding `COC(=O)c1ccccc1CS(=O)(=O)NC(=O)Nc1nc(OC)cc(OC)n1`, the result in [2], in [3], in [4], in assay [17], in assay [5] and in assay [6] was inactive. The outcome in assay [18], in assay [8], in [9], in assay [20], in [10] and in assay [11] was inactive. The molecule was called inactive in [12], in assay [13], in assay [14], in assay [15] and in [16].
As for `CC(C)(C)C(O)C(Oc1ccc(Cl)cc1)n1cncn1` (stereo not given), the result in [2], in assay [3], in [4], in assay [5], in assay [6] and in [18] was inactive. Besides, the call in assay [8], in [19], in [9], in assay [10], in assay [11] and in assay [12] was inactive. For the same molecule, the call in assay [13], in assay [14], in [15] and in assay [16] was inactive. The AC50 is 37.4 µM (active) in assay [3]; 98 µM (active) in assay [8]; 5.81 µM (active) in assay [9]; 10.4 µM (active) in [13]; 7.92 µM (active) in assay [15]; 4.35 µM (active) and 4.55 µM (active) and 7.16 µM (active) in [16].

(Values after PubChem BioAssay (EPA / NIEHS).)
